# Laboratory results from PubChem BioAssay.
# Where “and” joins values, the source holds several entries; their conditions need not be identical. Equal entries are not always repeated.
# Assay: growth inhibition, single agents and combos, HTB85, cell-based, BGB or cisplatin IC20 combos, synergistic combos for chromothripsis tumors (AID 1671453);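 further: cells exposed for 96 hours before readout; 0% = vehicle DMSO and 100% = high DMSO killing control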
# Details: HTB85 osteosarcoma cells, drug combinations, measured here: with BGB IC20, at 0.5 µM, stronger effect = higher value
row,Compound,inhibition
1,Cc1c(N)nc(C(CC(N)=O)NCC(N)C(N)=O)nc1C(=O)NC(C(=O)NC(C)C(O)C(C)C(=O)NC(C(=O)NCCc1nc(-c2nc(C(=O)NCCC[S+](C)C)cs2)cs1)C(C)O)C(O[C@@H]1O[C@@H](CO)[C@@H](O)[C@H](O)[C@@H]1O[C@H]1O[C@H](CO)[C@@H](O)[C@H](OC(N)=O)[C@@H]1O)c1cnc[nH]1 (stereo not given in full),21.6% and 26.9%
2,O=c1[nH]c(=O)n(C2OC(CO)C(O)C2O)cc1F (stereo not given),-3.46%
3,O=P(O)(NCCCl)NCCCl,-31.2%
4,CC1(C)C(C(=O)Nc2ccc(S(=O)(=O)c3ccc(NC(=O)C4C(C)(C)C4(C)C)cc3)cc2)C1(C)C,-37%
5,CCC1(O)C(=O)OCc2c1cc1n(c2=O)Cc2cc3ccccc3nc2-1 (stereo not given),83.6% and 98.1%
6,NC(Cc1ccc(N(CCCl)CCCl)cc1)C(=O)O (stereo not given),1.88%
7,COc1cc([C@@H]2c3cc4c(cc3[C@H](O)[C@H]3COC(=O)[C@H]23)OCO4)cc(OC)c1O,56.9% and 41.3%
8,COc1cc(C2c3cc4c(cc3C(O)C3COC(=O)C23)OCO4)cc(OC)c1OC (stereo not given),55.2%

# Same assay, conditions: HTB85 osteosarcoma cells, drug combinations, measured here: with BGB IC20, at 5 µM, stronger effect = higher value
row,Compound,inhibition
1,Cc1c(N)nc(C(CC(N)=O)NCC(N)C(N)=O)nc1C(=O)NC(C(=O)NC(C)C(O)C(C)C(=O)NC(C(=O)NCCc1nc(-c2nc(C(=O)NCCC[S+](C)C)cs2)cs1)C(C)O)C(O[C@@H]1O[C@@H](CO)[C@@H](O)[C@H](O)[C@@H]1O[C@H]1O[C@H](CO)[C@@H](O)[C@H](OC(N)=O)[C@@H]1O)c1cnc[nH]1 (stereo not given in full),61.8% and 92.6%
2,O=c1[nH]c(=O)n(C2OC(CO)C(O)C2O)cc1F (stereo not given),59.1%
3,O=P(O)(NCCCl)NCCCl,0.766%
4,CC1(C)C(C(=O)Nc2ccc(S(=O)(=O)c3ccc(NC(=O)C4C(C)(C)C4(C)C)cc3)cc2)C1(C)C,-16.1%
5,CCC1(O)C(=O)OCc2c1cc1n(c2=O)Cc2cc3ccccc3nc2-1 (stereo not given),99.4% and 98.2%
6,NC(Cc1ccc(N(CCCl)CCCl)cc1)C(=O)O (stereo not given),54.4%
7,COc1cc([C@@H]2c3cc4c(cc3[C@H](O)[C@H]3COC(=O)[C@H]23)OCO4)cc(OC)c1O,58.2% and 51.8%
8,COc1cc(C2c3cc4c(cc3C(O)C3COC(=O)C23)OCO4)cc(OC)c1OC (stereo not given),54%

# Same assay, conditions: HTB85 osteosarcoma cells, drug combinations, measured here: with cisplatin IC20, at 0.5 µM, stronger effect = higher value
row,Compound,inhibition
1,Cc1c(N)nc(C(CC(N)=O)NCC(N)C(N)=O)nc1C(=O)NC(C(=O)NC(C)C(O)C(C)C(=O)NC(C(=O)NCCc1nc(-c2nc(C(=O)NCCC[S+](C)C)cs2)cs1)C(C)O)C(O[C@@H]1O[C@@H](CO)[C@@H](O)[C@H](O)[C@@H]1O[C@H]1O[C@H](CO)[C@@H](O)[C@H](OC(N)=O)[C@@H]1O)c1cnc[nH]1 (stereo not given in full),14.2% and 23.1%
2,O=c1[nH]c(=O)n(C2OC(CO)C(O)C2O)cc1F (stereo not given),26.3%
3,O=P(O)(NCCCl)NCCCl,-42.4%
4,CC1(C)C(C(=O)Nc2ccc(S(=O)(=O)c3ccc(NC(=O)C4C(C)(C)C4(C)C)cc3)cc2)C1(C)C,-31.9%
5,CCC1(O)C(=O)OCc2c1cc1n(c2=O)Cc2cc3ccccc3nc2-1 (stereo not given),89.5% and 97.8%
6,NC(Cc1ccc(N(CCCl)CCCl)cc1)C(=O)O (stereo not given),-13.1%
7,COc1cc([C@@H]2c3cc4c(cc3[C@H](O)[C@H]3COC(=O)[C@H]23)OCO4)cc(OC)c1O,60.9% and 54%
8,COc1cc(C2c3cc4c(cc3C(O)C3COC(=O)C23)OCO4)cc(OC)c1OC (stereo not given),72.6%

# Same assay, conditions: HTB85 osteosarcoma cells, drug combinations, measured here: with cisplatin IC20, at 5 µM, stronger effect = higher value
row,Compound,inhibition
1,Cc1c(N)nc(C(CC(N)=O)NCC(N)C(N)=O)nc1C(=O)NC(C(=O)NC(C)C(O)C(C)C(=O)NC(C(=O)NCCc1nc(-c2nc(C(=O)NCCC[S+](C)C)cs2)cs1)C(C)O)C(O[C@@H]1O[C@@H](CO)[C@@H](O)[C@H](O)[C@@H]1O[C@H]1O[C@H](CO)[C@@H](O)[C@H](OC(N)=O)[C@@H]1O)c1cnc[nH]1 (stereo not given in full),54.6% and 74.3%
2,O=c1[nH]c(=O)n(C2OC(CO)C(O)C2O)cc1F (stereo not given),57.2%
3,O=P(O)(NCCCl)NCCCl,5.56%
4,CC1(C)C(C(=O)Nc2ccc(S(=O)(=O)c3ccc(NC(=O)C4C(C)(C)C4(C)C)cc3)cc2)C1(C)C,-19.7%
5,CCC1(O)C(=O)OCc2c1cc1n(c2=O)Cc2cc3ccccc3nc2-1 (stereo not given),99.8% and 99.6%
6,NC(Cc1ccc(N(CCCl)CCCl)cc1)C(=O)O (stereo not given),74.4%
7,COc1cc([C@@H]2c3cc4c(cc3[C@H](O)[C@H]3COC(=O)[C@H]23)OCO4)cc(OC)c1O,70.5% and 80%
8,COc1cc(C2c3cc4c(cc3C(O)C3COC(=O)C23)OCO4)cc(OC)c1OC (stereo not given),73%

# Same assay, conditions: HTB85 osteosarcoma cells, drug combinations, single agent, at 5 µM, stronger effect = higher value
row,Compound,inhibition
1,Cc1c(N)nc(C(CC(N)=O)NCC(N)C(N)=O)nc1C(=O)NC(C(=O)NC(C)C(O)C(C)C(=O)NC(C(=O)NCCc1nc(-c2nc(C(=O)NCCC[S+](C)C)cs2)cs1)C(C)O)C(O[C@@H]1O[C@@H](CO)[C@@H](O)[C@H](O)[C@@H]1O[C@H]1O[C@H](CO)[C@@H](O)[C@H](OC(N)=O)[C@@H]1O)c1cnc[nH]1 (stereo not given in full),73.7% and 82.2%
2,O=c1[nH]c(=O)n(C2OC(CO)C(O)C2O)cc1F (stereo not given),76.2%
3,O=P(O)(NCCCl)NCCCl,-6.89%
4,CC1(C)C(C(=O)Nc2ccc(S(=O)(=O)c3ccc(NC(=O)C4C(C)(C)C4(C)C)cc3)cc2)C1(C)C,-8.34%
5,CCC1(O)C(=O)OCc2c1cc1n(c2=O)Cc2cc3ccccc3nc2-1 (stereo not given),99.8%
6,NC(Cc1ccc(N(CCCl)CCCl)cc1)C(=O)O (stereo not given),59.9%
7,COc1cc([C@@H]2c3cc4c(cc3[C@H](O)[C@H]3COC(=O)[C@H]23)OCO4)cc(OC)c1O,87% and 84.5%
8,COc1cc(C2c3cc4c(cc3C(O)C3COC(=O)C23)OCO4)cc(OC)c1OC (stereo not given),89.8%
